Compound activity: PubChem BioAssay, Buhrlage Lab, Dana-Farber Cancer Institute and Novartis Institutes for BioMedical Research (Cambridge, Mass)
OTUD3 block: human OTUD3 deubiquitinase inhibition; 0.7% of 47,000 active; Q5T2D3; AID 1645858; purified OTUD3, Ub-rhodamine fluorescence, 2 h; inhibition, % at 25 µM
USP10 inh: blocks human USP10 ubiquitin-rhodamine cleavage; purified USP10, Ub-rhodamine fluorescence, 60 min; inhibition, % at 20 µM; 1.1% of 47,000 active
USP17 block: inhibitors of human USP17 deubiquitinase | A8MUK1 | purified USP17, Ub-rhodamine cleavage fluorescence, 3 h | inhibition, % at 50 µM | 6.5% of 47,000 active
Target sequence (A8MUK1 whole entry, looked up): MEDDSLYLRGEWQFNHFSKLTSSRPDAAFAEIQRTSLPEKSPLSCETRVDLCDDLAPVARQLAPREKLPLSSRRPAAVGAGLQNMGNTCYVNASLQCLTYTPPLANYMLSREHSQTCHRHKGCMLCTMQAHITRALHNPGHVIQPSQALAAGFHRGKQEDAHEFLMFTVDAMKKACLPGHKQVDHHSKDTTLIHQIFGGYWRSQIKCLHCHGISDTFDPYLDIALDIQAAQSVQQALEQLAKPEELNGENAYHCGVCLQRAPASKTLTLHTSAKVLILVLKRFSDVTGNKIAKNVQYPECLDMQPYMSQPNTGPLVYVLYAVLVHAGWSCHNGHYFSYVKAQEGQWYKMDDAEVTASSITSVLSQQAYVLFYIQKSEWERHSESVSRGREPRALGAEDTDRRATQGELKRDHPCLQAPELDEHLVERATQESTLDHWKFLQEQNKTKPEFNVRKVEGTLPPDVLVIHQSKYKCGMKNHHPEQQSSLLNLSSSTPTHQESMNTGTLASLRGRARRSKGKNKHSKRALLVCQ
USP8 inh: human USP8 deubiquitinase inhibition; 4.2% of 47,000 active; AID 1645853; P40818; inhibition, % at 20 µM; purified USP8, Ub-rhodamine cleavage fluorescence, 30 min
USP7 inh: blocks human USP7 ubiquitin-rhodamine cleavage; Q93009; purified USP7, Ub-rhodamine cleavage fluorescence; inhibition, % at 20 µM; 0.3% of 47,000 active
UCHL1 block: blocks human UCHL1 ubiquitin-rhodamine cleavage. purified UCHL1, Ub-rhodamine cleavage fluorescence. 0.2% of 47,000 active. P09936. inhibition, % at 20 µM
Active calls of the source: *; / = no result given. This is a sample that favours compounds with a hit; in the whole collection about 9.2% have one here. No stated cut-off is given here; in the data, active means inhibition above about 30%; inactive means the rest.

SMILES	OTUD3 block	USP10 inh	USP17 block	USP8 inh	USP7 inh	UCHL1 block
O=C1CC(c2ccco2)Cc2nc(N3CCc4ccccc43)ncc21 (configuration not stated)	30	-1	37*	40*	7	4
COc1ccc(C2CN3C(=O)CN(CCN4CCOCC4)C(=O)[C@]3(C)c3[nH]c4ccccc4c32)cc1 (some centres not stated)	-8	-1	-14	-9	-16	1
Cc1ccc(OCCCn2c(CNC(=O)c3ccco3)nc3ccccc32)cc1	10	-2	17	41*	-1	5
O=C(c1cnccn1)N1CCCC1c1ccnc(Nc2cnccn2)n1 (configuration not stated)	14	1	3	0	5	2
O=C(O)c1c(CNC2CCCCCC2)c2ccccc2n1Cc1ccc(F)cc1	-9	-8	/	-17	-177	45*
Cc1ccc(S(=O)(=O)N2CCCCC2)cc1NC(=O)c1cc2c(s1)CCC2	2	8	-2	11	7	2
CC(C(=O)Nc1ccc(Cl)cc1)N(c1ccc(Oc2ccccc2)cc1)S(C)(=O)=O (configuration not stated)	5	8	0	7	1	6
Cc1nc(C2=C(O)CN(c3ccc(S(N)(=O)=O)cc3)C2=N)sc1C	-14	-5	-16	-9	-12	-3
COc1ccc(-c2cc3c(=O)n(CC(=O)Nc4ccccc4C)ccn3n2)cc1	10	29	36*	31*	13	4
Clc1ccc(-c2cc3n(c2)CCc2cc4c(cc2-3)OCO4)cc1	0	-8	30	70*	-11	-8
CC(C)CC(=O)Nc1cc(F)c2nc(N3CCOCC3)ccc2c1	-7	-8	75*	80*	-6	5
CC1CCN(Cc2cccc(Cl)c2)Cc2nc3ccccc3n21 (configuration not stated)	17	0	6	18	5	3
COc1ccc(C)cc1NCC(=O)Nc1ncc(Cl)c(C)c1Cl	-10	-5	24	36*	-12	-9
CC(=O)c1cccc(NC(=O)CNC(=O)c2cc3ccccc3o2)c1	-1	8	-4	-12	3	2
COC(=O)c1cc2cc(NC(=O)c3cccc(Cl)c3)ccc2s1	-4	12	26	7	6	-3
Nc1ncnc2c1ncn2[C@@H]1O[C@H](CO)C[C@@H]1O	50*	28	50*	17	30*	16
CCN[C@H]1C[C@@H](c2ccccc2)OC2(CCN(Cc3cnc(CC)nc3)CC2)C1	0	-1	-13	-64	1	-4
Nc1ncncc1-c1noc([C@@H]2CCCN2Cc2cnc3ccccc3c2)n1	-11	1	-16	-3	-1	-6
COc1ccc(-c2noc(CC(=O)Nc3cccc(C#N)c3)n2)cc1	0	3	39*	12	0	-1
CCCCC/C=C/C=C/C(=O)OC1C(O)CC(c2ccc3c(c2O)C(=O)c2c(O)cc4cc(C)cc(O)c4c2C3=O)OC1C (configuration not stated)	25	27	88*	57*	-1	19
O=C(/C=C/c1ccco1)N1CCC(Cn2cccn2)CC1	-24	-7	-4	-8	-25	-25
COc1cc(C)cc2c1C(=O)c1c(cc(O)c(Cl)c1O)C2=O	76*	5	74*	-18	72*	73*
CCCc1c(C(=O)O)c(O[C@H]2O[C@H](C)[C@@H](OC)[C@H](OC)[C@@H]2OC)cc2cc3c(c(O)c12)C(=O)c1c(O)cc(O[C@@H]2O[C@@H](C)[C@H](O[C@H]4O[C@H](C)[C@@H](OC)[C@H](OC)[C@@H]4O)[C@@H](OC)[C@H]2O)cc1C3=O	-31	-11	55*	-29	-8	-2
O=C(OCc1nc2ccccc2o1)c1cnn(Cc2ccccc2)c1	-1	2	-3	-5	-2	-1
Cc1ccccc1NC(=O)CSc1nccn(-c2ccc(F)c(F)c2)c1=O	-3	-7	0	-218	0	-5
SMILES	OTUD3 block	USP10 inh	USP17 block	USP8 inh	USP7 inh	UCHL1 block
O=C(Nc1cc(=O)[nH]c2nc(COc3ccccc3)nn12)c1ccc(Cl)cc1	-25	19	/	35*	6	1
COc1ccc2c(C)cc(SCC(=O)Nc3nsc(-c4ccc(C)cc4)n3)nc2c1	47*	6	60*	-2	1	-1
CCCC(=O)N1CCC[C@@H]1Cn1c(C(F)(F)F)cc(=O)c2cc(C)ccc21	-1	0	5	-6	-2	2
O=C(Nc1ccc(S(=O)(=O)N2CCCC2)cc1)c1ccccc1C(F)(F)F	-11	0	-22	-19	0	-3
COc1cc2c(=O)n(C3CCCC3)c(=O)n(CC(=O)Nc3ccc(F)cc3)c2cc1OC	16	-4	14	12	-1	7
Cn1c2ccccc2c(=O)c2c(=O)n(Cc3ccccc3)c(-c3ccccc3F)nc21	-15	-1	66*	2	0	0
CC(O)/C=C/C1OC(=O)CC1Nc1ccc(CO)cc1 (configuration not stated)	0	4	44*	4	9	8
Cc1ccccc1-n1ncc2c(=O)n(CC(=O)Nc3ccc4c(c3)OCCO4)cnc21	12	26	30*	2	8	3
COc1cccc(NC(=O)CSc2cc(C)c3cc(S(=O)(=O)N(C)C)ccc3n2)c1	-12	-9	-19	-3	-1	-4
CC(=O)c1ccc(NC(=O)COC(=O)c2ccccc2OCc2ccccc2Cl)cc1	20	5	19	24	0	9
CSCC[C@H](NC(=O)c1ccc(NC(C)=O)cc1)c1nnc2ccccn12	-8	-2	-2	0	0	-1
CC(=O)N1CCCC(Cc2cnc(-c3cccc(C(=O)O)c3)cn2)C1 (configuration not stated)	9	-3	15	5	2	-1
COc1cc(O)c2c(c1)C1=CC(=O)C(O)=C[C@]1(C)OC2=O	41*	29	46*	14	1	9
COc1cccc(NC(=O)CSc2nnc(-c3cc4cccc(OC)c4o3)n2C)c1	11	1	60*	1	5	0
CCOc1ccc(CCNC(=O)c2ccc3c(SCC(=O)O)c4c(nc3c2)CCC4)cc1OCC	29	5	34*	29	5	1
CC(C)N1CCC2(CC1)Nc1ccccc1C(=O)N2Cc1ccccc1	4	-8	1	17	-2	-3
